Measured values taken from PubChem BioAssay (EPA / NIEHS).
Calls of active or inactive are those of the source. Rule for the calls: active = hit-call score of the fitted dose curve at least 0.9, where 1 is the maximum; inactive = score below 0.9.

Key:
[1] = target: Nuclear respiratory factor 1 (Homo sapiens) (UniProt Q16656); experiment: ATG_NRF1_CIS: Attagene CIS-FACTORIAL HepG2 Assay for human Nuclear Respiratory Factor 1 (NRF1) Orphan Gene (AID 2282987); details: HepG2 NRF1 cis-element reporter, Attagene multiplex; actives raise or lower the signal
Chain of Nuclear respiratory factor 1 (Homo sapiens) (Q16656 whole entry, looked up): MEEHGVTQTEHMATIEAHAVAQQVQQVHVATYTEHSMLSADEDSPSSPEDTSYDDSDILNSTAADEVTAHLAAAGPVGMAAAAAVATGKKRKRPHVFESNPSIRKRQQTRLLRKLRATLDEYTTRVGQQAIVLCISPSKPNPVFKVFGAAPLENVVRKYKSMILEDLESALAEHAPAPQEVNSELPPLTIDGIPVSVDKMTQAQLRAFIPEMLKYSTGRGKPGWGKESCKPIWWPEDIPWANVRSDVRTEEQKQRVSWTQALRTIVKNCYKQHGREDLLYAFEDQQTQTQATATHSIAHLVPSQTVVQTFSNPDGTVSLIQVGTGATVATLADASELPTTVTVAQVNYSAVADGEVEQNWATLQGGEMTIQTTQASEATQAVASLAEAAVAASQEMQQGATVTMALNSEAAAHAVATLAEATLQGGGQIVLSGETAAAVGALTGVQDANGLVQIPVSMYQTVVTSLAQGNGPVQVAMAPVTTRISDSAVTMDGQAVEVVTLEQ
Procedure, shortened: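 Endogenous factor activity was captured via cis-element-driven reporter transcripts in HepG2 cells. Following 24 h chemical treatment, transcripts were quantified by RT-PCR and capillary electrophoresis.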

[2] = ATG_NFI_CIS: Attagene CIS-FACTORIAL HepG2 Assay for human Nuclear Factor I (NFI) (AID 2282989); details: HepG2 cis-regulatory reporter, NFI response element transcription; actives raise or lower the signal
Procedure, shortened: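 HepG2 cells transiently transfected with cis-element-driven multiplexed reporter transcription units, dosed for 24 h. Reporter mRNA quantified by RT-PCR, fluorescent labelling, HpaI digestion and capillary electrophoresis; bidirectional fit versus DMSO baseline.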

[3] = target: Myc proto-oncogene protein (Homo sapiens) (UniProt P01106); experiment: ATG_Myc_CIS: Attagene CIS-FACTORIAL HepG2 Assay for human Myelocytomatosis (Myc) Proto-Oncogene Transcription Factor (AID 2282990); details: HepG2, Attagene cis-reporter transcription factor activity; actives raise or lower the signal
Chain of Myc proto-oncogene protein (Homo sapiens) (P01106 whole entry, looked up): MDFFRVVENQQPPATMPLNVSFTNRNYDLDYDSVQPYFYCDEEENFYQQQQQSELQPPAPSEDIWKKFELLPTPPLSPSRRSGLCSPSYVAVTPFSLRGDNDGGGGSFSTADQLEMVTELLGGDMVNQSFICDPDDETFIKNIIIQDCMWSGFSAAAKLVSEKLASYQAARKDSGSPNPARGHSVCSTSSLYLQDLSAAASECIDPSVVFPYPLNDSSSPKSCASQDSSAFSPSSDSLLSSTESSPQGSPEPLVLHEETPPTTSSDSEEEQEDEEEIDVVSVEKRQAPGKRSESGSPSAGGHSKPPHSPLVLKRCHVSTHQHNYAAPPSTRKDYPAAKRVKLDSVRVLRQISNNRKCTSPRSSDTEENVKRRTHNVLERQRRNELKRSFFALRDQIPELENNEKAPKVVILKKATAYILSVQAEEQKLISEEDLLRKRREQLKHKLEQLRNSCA
Procedure, shortened: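 Multiplexed cis-reporter transcription in HepG2 cells after 24 h chemical treatment. Reporter mRNA measured by RT-PCR and capillary electrophoresis fluorescence; activity fitted bidirectionally against DMSO control.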

[4] = ATG_NF_kB_CIS: Attagene CIS-FACTORIAL HepG2 Assay for human Nuclear Factor Kappa B (NF-kB) (AID 2282991); details: HepG2 Attagene cis-factorial NF-kB reporter mRNA; actives raise or lower the signal
Procedure, shortened: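 After 24 h compound incubation, transfected HepG2 cells yield total RNA; reporter cDNA is PCR-amplified, end-labelled with 6-FAM, HpaI-digested and analysed on a genetic analyser. Endogenous factor activity, DMSO-referenced bidirectional fit.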

[5] = ATG_NRF2_ARE_CIS: Attagene CIS-FACTORIAL HepG2 Assay for human Nuclear Factor Erythroid 2 Related Factor 2 (NFR2) response to Antioxidant Response Elements (ARE) (AID 2282992); details: HepG2 Attagene ARE/NRF2 reporter, transcription factor activity; actives raise or lower the signal
Procedure, shortened: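 Readout: reporter mRNA quantified by RT-PCR plus FAM-labelled primer extension, HpaI digestion and capillary electrophoresis, 24 h after dosing transfected HepG2 cells. Gain or loss of signal is fitted bidirectionally against DMSO baseline.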

[6] = ATG_Oct_MLP_CIS: Attagene CIS-FACTORIAL HepG2 Assay for human Octamer-Binding Transcription Factor (Oct) (AID 2282993); details: HepG2 Attagene cis-factorial Oct reporter, mRNA; actives raise or lower the signal
Procedure, shortened: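 HepG2 cells transiently transfected with cis-promoter-driven multiplexed reporter transcription units, dosed for 24 h. Reporter mRNA quantified by RT-PCR, fluorescent labelling, HpaI digestion and capillary electrophoresis; bidirectional fits versus DMSO baseline.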

[7] = target: Cellular tumor antigen p53 (Homo sapiens) (UniProt P04637); experiment: ATG_p53_CIS: Attagene CIS-FACTORIAL HepG2 Assay for human p53 Transcription Factor (AID 2282994); details: HepG2 p53 cis-element reporter, Attagene mRNA; actives raise or lower the signal
Chain of Cellular tumor antigen p53 (Homo sapiens) (P04637 whole entry, looked up): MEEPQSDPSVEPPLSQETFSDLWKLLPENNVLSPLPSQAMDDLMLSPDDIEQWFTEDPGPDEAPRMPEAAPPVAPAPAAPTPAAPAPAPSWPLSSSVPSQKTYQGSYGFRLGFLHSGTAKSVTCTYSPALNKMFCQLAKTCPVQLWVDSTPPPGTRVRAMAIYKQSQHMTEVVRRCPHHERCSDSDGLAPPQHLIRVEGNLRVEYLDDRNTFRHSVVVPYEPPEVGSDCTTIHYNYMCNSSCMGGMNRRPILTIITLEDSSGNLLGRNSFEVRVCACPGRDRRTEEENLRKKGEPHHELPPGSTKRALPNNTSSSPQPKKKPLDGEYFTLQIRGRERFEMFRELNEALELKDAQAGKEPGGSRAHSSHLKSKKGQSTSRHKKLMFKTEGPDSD
Procedure, shortened: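 Read-out: reporter mRNA by RT-PCR plus capillary electrophoresis with fluorescence detection. Human HepG2 liver cells carried transfected multi-reporter cis-element constructs, dosed 24 h. Gain or loss of signal fitted bidirectionally against DMSO control.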

[8] = BSK_3C_TissueFactor: BioMAP Diversity Plus: 3C Assay for Tissue Factor Biomarker Activity (AID 2282997); details: BioMAP 3C HUVEC, tissue factor biomarker readout; actives raise or lower the signal
Procedure, shortened: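 HUVEC, 3C system, 24 h post-dose; Tissue Factor by ELISA; bidirectional fit vs DMSO baseline.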

[9] = BSK_3C_uPAR: BioMAP Diversity Plus: 3C Assay for Urokinase-type plasminogen activator receptor (uPAR) Biomarker Activity (AID 2282998); details: BioMAP 3C HUVEC, uPAR biomarker ELISA; actives raise or lower the signal
Procedure, shortened: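 Human umbilical vein endothelial primary cells were exposed to test chemical for 24 h. Cell-surface uPAR was then quantified by ELISA, and responses were fitted bidirectionally against DMSO as negative control and baseline.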

[10] = BSK_3C_VCAM1: BioMAP Diversity Plus: 3C Assay for Vascular cell adhesion molecule 1 (VCAM1) Biomarker Activity (AID 2282999); details: BioMAP 3C HUVEC, VCAM1 ELISA, cytokine-stimulated; actives raise or lower the signal
Procedure, shortened: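 Vascular primary endothelium (human umbilical vein) was exposed to chemicals and assayed 24 h later. VCAM-1 levels came from ELISA, with DMSO serving as baseline for bidirectional fitting.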

Compound | outcome [1] | outcome [2] | outcome [3] | outcome [4] | outcome [5] | outcome [6] | AC50 [7] | outcome [8] | outcome [9] | outcome [10] | outcome [7] | AC50 [8] | AC50 [9] | AC50 [10]
CCN(CC)c1ccc(C=O)c(O)c1 | inactive | inactive | inactive | inactive | inactive | inactive | 70.5 µM (active) | inactive | inactive | inactive |  |  |  | 
NCC(F)(F)C(F)(F)C(F)(F)C(F)(F)C(F)(F)C(F)(F)F | inactive | inactive | inactive | inactive | inactive | inactive |  | inactive | inactive | inactive | inactive |  |  | 
OCCCCC(F)(F)C(F)(F)C(F)(F)C(F)(F)F | inactive | inactive | inactive | inactive | inactive | inactive |  | inactive | inactive | inactive | inactive |  |  | 
CC(C)CCCC(C)CCO (stereo not given) | inactive | inactive | inactive | inactive | inactive | inactive |  |  |  |  | inactive | 36.4 µM (active) | 26.7 µM (active) | 33.9 µM (active)
OCC(O)CC(F)(F)C(F)(F)C(F)(F)C(F)(F)C(F)(F)C(F)(F)C(F)(F)C(F)(F)F (stereo not given) | inactive | inactive | inactive | inactive | inactive | inactive |  | inactive | inactive | inactive | inactive |  |  | 
OCC(F)(F)C(F)(F)C(F)(F)CO | inactive | inactive | inactive | inactive | inactive | inactive |  | inactive | inactive | inactive | inactive |  |  | 
